# Data taken from PubChem BioAssay (Tox21).
# Results filed as inconclusive are left out. Where a call stands in place of a potency, no number is given. Calls of active or inactive are those of the source. Unless noted, calls follow the shape of the dose curve; as a rule, active = well fitted curve in the direction sought with a large enough effect in the repeat runs; inconclusive = weak or mixed curves; inactive = no such curve, though single readings can be large; an effect the other way counts as inactive or inconclusive.
# Experiments:
# [1] = target: Peroxisome proliferator-activated receptor gamma (Homo sapiens) (UniProt P37231); test: qHTS assay to identify small molecule antagonists of the peroxisome proliferator-activated receptor gamma (PPARg) signaling pathway (AID 743191; calls by dose curve; also: series mostly up to about 63 µM; nearly all actives have a fitted effect of over 30% in size)
# Sequence of Peroxisome proliferator-activated receptor gamma (Homo sapiens) (P37231 whole entry, looked up): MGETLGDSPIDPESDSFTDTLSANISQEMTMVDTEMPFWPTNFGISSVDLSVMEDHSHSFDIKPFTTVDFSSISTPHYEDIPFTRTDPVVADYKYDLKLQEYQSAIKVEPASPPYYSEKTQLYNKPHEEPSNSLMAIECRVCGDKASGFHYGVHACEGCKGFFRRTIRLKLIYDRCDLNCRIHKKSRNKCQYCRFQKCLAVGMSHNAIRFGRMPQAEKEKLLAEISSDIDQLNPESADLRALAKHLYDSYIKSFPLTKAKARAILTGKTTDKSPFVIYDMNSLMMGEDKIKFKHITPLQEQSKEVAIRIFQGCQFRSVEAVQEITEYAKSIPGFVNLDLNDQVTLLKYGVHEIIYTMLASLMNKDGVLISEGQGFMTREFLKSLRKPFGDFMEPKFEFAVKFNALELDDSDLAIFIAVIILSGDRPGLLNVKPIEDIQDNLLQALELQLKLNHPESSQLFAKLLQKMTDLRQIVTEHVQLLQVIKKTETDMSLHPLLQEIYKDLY
# Procedure, shortened: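 GeneBLAzer PPARg UAS-bla HEK293H cells, 5 h post-plating, exposed to compounds 17 h at 37C. LiveBLAzer B/G FRET substrate added for 1 h at room temperature; beta-lactamase reporter read by fluorescence intensity.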
# [2] = qHTS assay to identify small molecule antagonists of the peroxisome proliferator-activated receptor gamma (PPARg) signaling pathway - cell viability counter screen (AID 743194); also: nearly all actives have a fitted effect of over 55% in size
# Procedure, shortened: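 Cytotoxicity counter screen in PPARg-bla HEK293H cells, same wells as reporter assay. Compounds plus 50 nM rosiglitazone (final) for 17 h at 37 C, then viability read by CellTiter-Glo luminescence.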
# [3] = qHTS assay for small molecule agonists of the antioxidant response element (ARE) signaling pathway - cell viability counter screen (AID 743203; calls by dose curve; also: nearly all actives have a fitted effect of over 55% in size)
# Procedure, shortened: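 Seeded at 2,000 cells/well, ARE-bla HepG2 cells were incubated 5 hrs before compound addition. After 16 hrs of treatment at 37C with 5% CO2, CellTiter-Glo reagent was added and luminescence read 30 min later.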
# [4] = qHTS assay for small molecule activators of the heat shock response signaling pathway - cell viability counter screen (AID 743209); also: nearly all actives have a fitted effect of over 50% in size
# Procedure, shortened: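 First, HSE-bla HeLa cells were seeded at 1500 cells/well and kept overnight at 37 C. Next, compounds were pinned in and incubated 5 h. After the FRET substrate step, CellTiter-Glo was added and luminescence read 30 min later.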
# [5] = qHTS assay to identify small molecule agonists of the peroxisome proliferator-activated receptor delta (PPARd) signaling pathway - cell viability counter screen (AID 743211); also: nearly all actives have a fitted effect of over 55% in size; also: potency is read from the fitted curve at half-maximal effect
# Procedure, shortened: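 In the same wells used for beta-lactamase reporter measurement, cytotoxicity is scored by CellTiter-Glo. HEK293H PPARd-bla cells receive compound for 17 h at 37C following a 5 h settling period.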
# [6] = target: Peroxisome proliferator-activated receptor delta (Homo sapiens) (UniProt Q03181); test: qHTS assay to identify small molecule agonists of the peroxisome proliferator-activated receptor delta (PPARd) signaling pathway (AID 743212; calls by dose curve)
# Sequence of Peroxisome proliferator-activated receptor delta (Homo sapiens) (Q03181 whole entry, looked up): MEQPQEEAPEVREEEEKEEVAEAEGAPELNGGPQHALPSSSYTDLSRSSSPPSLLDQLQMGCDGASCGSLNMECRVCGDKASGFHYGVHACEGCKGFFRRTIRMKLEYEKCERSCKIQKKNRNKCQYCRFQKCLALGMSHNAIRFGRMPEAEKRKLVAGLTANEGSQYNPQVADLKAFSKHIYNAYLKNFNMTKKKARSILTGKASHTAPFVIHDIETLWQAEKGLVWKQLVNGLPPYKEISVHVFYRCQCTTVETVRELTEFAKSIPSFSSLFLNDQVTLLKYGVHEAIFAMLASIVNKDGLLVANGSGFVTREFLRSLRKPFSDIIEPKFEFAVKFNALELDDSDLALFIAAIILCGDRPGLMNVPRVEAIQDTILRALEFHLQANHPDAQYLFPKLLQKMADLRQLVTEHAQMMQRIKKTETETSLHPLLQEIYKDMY
# Procedure, shortened: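 Quantitative high-throughput agonist screen in a HEK293H beta-lactamase reporter line under UAS control. Compounds in DMSO, at 37 C. Fluorescence read after 2 h with FRET substrate at room temperature.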
# [7] = qHTS assay to identify small molecule antagonists of the peroxisome proliferator-activated receptor delta (PPARd) signaling pathway - cell viability counter screen (AID 743213); also: nearly all actives have a fitted effect of over 50% in size; also: potency is read from the fitted curve at half-maximal effect
# Procedure, shortened: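 Agonist-stimulated (L165041, 300 nM final) HEK293H PPARd UAS-bla cells are exposed to compounds for 17 h at 37 C, and ATP-based luminescence (CellTiter-Glo) from the same wells reports cytotoxicity.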
# [8] = target: Peroxisome proliferator-activated receptor delta (Homo sapiens) (UniProt Q03181); test: qHTS assay to identify small molecule antagonists of the peroxisome proliferator-activated receptor delta (PPARd) signaling pathway (AID 743215; active = well fitted inhibition curve with a large enough effect in the signal ratio in the repeat runs, not every such curve was filed as active; the % refers to the signal ratio; also: series mostly up to about 62 µM)
# Procedure, shortened: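 Inhibition of L165041-driven (300 nM final) PPARd signaling is scored in HEK293H UAS-bla cells. Exposure lasts 17 h at 37 C; beta-lactamase activity is then read by FRET substrate fluorescence after 2 h at room temperature.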
# [9] = qHTS assay to identify small molecule agonists of the farnesoid-X-receptor (FXR) signaling pathway - cell viability counter screen (AID 743218); also: nearly all actives have a fitted effect of over 45% in size
# Procedure, shortened: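 Cytotoxicity counter-screen run in parallel, same wells: FXR-UAS-bla HEK 293T cells dosed 16 h at 37 C, viability read by CellTiter-Glo luminescence after 30 min at room temperature.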
# [10] = qHTS assay to identify small molecule antagonists of the farnesoid-X-receptor (FXR) signaling pathway - cell viability counter screen (AID 743221; active = well fitted cell-killing curve with a large enough effect in the repeat runs, not every such curve was filed as active; also: nearly all actives have a fitted effect of over 50% in size)
# Procedure, shortened: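 Here viability was scored by luminescence after CellTiter-Glo addition to wells already read for beta-lactamase. Prior treatment: compound plus CDCA (50 uM final), 16 h, 37 C, HEK 293T FXR-bla cells.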
# [11] = target: Vitamin D3 receptor (Homo sapiens) (UniProt P11473); test: qHTS assay to identify small molecule agonists of the vitamin D receptor (VDR) signaling pathway (AID 743222; calls by dose curve)
# Sequence of Vitamin D3 receptor (Homo sapiens) (P11473 whole entry, looked up): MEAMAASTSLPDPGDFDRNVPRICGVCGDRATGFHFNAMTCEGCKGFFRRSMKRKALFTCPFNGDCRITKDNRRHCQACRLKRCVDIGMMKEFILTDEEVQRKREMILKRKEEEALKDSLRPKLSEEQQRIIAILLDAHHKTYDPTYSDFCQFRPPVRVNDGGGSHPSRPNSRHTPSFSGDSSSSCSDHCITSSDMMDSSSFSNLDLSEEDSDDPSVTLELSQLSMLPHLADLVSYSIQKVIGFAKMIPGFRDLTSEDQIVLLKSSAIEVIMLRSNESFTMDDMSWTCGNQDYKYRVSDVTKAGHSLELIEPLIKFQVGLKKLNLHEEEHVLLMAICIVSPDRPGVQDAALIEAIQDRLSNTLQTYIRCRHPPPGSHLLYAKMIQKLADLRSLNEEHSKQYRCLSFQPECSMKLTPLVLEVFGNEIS
# Procedure, shortened: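 Quantitative HTS agonist-mode screen: compounds in DMSO were pin-transferred onto VDR-bla cells and incubated 16 h at 37C, 5% CO2. Reporter activity was detected with LiveBLAzer B/G FRET substrate after 2 h at room temperature.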
# [12] = target: Vitamin D3 receptor (Homo sapiens) (UniProt P11473); test: qHTS assay to identify small molecule antagonists of the vitamin D receptor (VDR) signaling pathway (AID 743223; active = well fitted inhibition curve with a large enough effect in the signal ratio in the repeat runs, not every such curve was filed as active; the % refers to the signal ratio)
# Procedure, shortened: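 Inhibition of agonist-driven VDR signalling is scored in VDR-bla cells: 3 nM final 1alpha,25-dihydroxyvitamin D3 plus compound, 16 h at 37C, then beta-lactamase detection by FRET substrate fluorescence after 2 h.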
# [13] = target: Aryl hydrocarbon receptor (Homo sapiens) (UniProt P35869); test: qHTS assay to identify small molecule that activate the aryl hydrocarbon receptor (AhR) signaling pathway (AID 743085);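 also: HG2L7.5c1 human HepG2 liver cells with stably integrated DRE-driven firefly reporter; series mostly up to about 70 µM; nearly all actives have a fitted effect of over 15% in size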
# Sequence of Aryl hydrocarbon receptor (Homo sapiens) (P35869 whole entry, looked up): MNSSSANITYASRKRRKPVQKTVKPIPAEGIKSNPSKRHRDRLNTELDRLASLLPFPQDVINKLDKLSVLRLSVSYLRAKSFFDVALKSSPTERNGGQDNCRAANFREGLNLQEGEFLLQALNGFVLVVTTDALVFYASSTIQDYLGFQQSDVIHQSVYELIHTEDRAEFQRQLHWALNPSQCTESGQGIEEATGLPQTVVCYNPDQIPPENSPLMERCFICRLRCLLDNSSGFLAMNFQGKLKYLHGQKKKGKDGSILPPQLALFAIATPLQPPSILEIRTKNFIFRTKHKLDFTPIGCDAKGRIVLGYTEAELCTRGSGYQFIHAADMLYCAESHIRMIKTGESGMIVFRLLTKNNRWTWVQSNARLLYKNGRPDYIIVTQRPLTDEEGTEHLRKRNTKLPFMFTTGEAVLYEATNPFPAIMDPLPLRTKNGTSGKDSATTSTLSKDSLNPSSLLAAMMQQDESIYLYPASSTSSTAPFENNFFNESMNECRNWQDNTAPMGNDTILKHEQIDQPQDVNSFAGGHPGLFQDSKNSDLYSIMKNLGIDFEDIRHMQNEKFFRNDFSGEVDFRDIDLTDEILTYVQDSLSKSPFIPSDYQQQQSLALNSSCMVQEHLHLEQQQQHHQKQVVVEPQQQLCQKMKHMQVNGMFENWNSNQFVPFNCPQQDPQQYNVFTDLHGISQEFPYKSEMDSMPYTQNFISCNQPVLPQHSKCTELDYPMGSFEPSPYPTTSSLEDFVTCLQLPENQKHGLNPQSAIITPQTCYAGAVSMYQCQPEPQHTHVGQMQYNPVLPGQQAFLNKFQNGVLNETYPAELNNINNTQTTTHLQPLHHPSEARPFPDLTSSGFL
# Procedure, shortened: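 Stably transfected human liver carcinoma cells (HG2L7.5c1; 20 DRE-firefly luciferase) were incubated 5 h, dosed, and kept 24 h at 37C. Agonism was scored from increased luciferase luminescence.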
# [14] = qHTS assay for small molecule activators of the heat shock response signaling pathway (AID 743210; active = well fitted activation curve with a large enough effect in the signal ratio in the repeat runs, with a control signal flat, not every such curve was filed as active; the % refers to the signal ratio;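 also: HeLa cells with beta-lactamase reporter driven by heat shock elements; series mostly up to about 63 µM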)
# Procedure, shortened: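 Quantitative high-throughput format using an engineered HeLa line in which heat shock response elements drive beta-lactamase; after 5 h with compound, cells received a B/G FRET substrate and fluorescence was read.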
# [15] = qHTS assay for small molecule agonists of the antioxidant response element (ARE) signaling pathway (AID 743202; active = well fitted activation curve with a large enough effect in the signal ratio in the repeat runs, not every such curve was filed as active; the % refers to the signal ratio)
# Procedure, shortened: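 Agonist mode reporter screen: HepG2 cells with ARE-controlled beta-lactamase are incubated with test compounds for 16 h at 37 C, and beta-lactamase activity is measured as fluorescence of cleaved B/G FRET substrate.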
# [16] = qHTS assay to identify aromatase inhibitors - cell viability counter screen (AID 743084);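 also: cells stimulated with testosterone during compound exposure; nearly all actives have a fitted effect of over 55% in size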
# [17] = qHTS assay to identify small molecule that activate the aryl hydrocarbon receptor (AhR) signaling pathway - cell viability counter screen (AID 743086);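 also: HepG2 liver cells carrying the AhR DRE luciferase reporter; series mostly up to about 70 µM; nearly all actives have a fitted effect of over 45% in size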
# Procedure, shortened: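 HepG2-AhR-luc (HG2L7.5c1) cells, 4000/well, treated 24 h at 37 C with compound; viability measured as CellTiter-Fluor fluorescence after 30 min in the same wells as the luciferase read.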
# [18] = target: Bile acid receptor (Homo sapiens) (UniProt Q96RI1); test: qHTS assay to identify small molecule antagonists of the farnesoid-X-receptor (FXR) signaling pathway (AID 743217; active = well fitted inhibition curve with a large enough effect in the signal ratio in the repeat runs, not every such curve was filed as active; the % refers to the signal ratio)
# Sequence of Bile acid receptor (Homo sapiens) (Q96RI1 whole entry, looked up): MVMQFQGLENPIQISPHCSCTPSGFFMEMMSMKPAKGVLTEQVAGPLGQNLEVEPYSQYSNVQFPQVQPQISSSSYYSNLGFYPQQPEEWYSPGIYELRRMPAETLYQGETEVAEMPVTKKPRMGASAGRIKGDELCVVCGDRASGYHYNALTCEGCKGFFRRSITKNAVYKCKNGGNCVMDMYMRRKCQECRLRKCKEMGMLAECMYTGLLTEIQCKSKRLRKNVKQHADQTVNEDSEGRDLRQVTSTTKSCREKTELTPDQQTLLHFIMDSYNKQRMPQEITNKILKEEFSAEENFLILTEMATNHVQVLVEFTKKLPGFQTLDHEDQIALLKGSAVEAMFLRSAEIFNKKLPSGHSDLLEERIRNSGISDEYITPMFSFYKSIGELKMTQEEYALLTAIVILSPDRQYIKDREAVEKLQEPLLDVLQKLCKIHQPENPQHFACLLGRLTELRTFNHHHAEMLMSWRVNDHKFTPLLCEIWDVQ
# Procedure, shortened: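 Antagonist mode against 50 uM (final) chenodeoxycholic acid stimulation in FXR-bla HEK 293T cells, 16 h at 37 °C. Inhibition detected as reduced beta-lactamase activity via LiveBLAzer B/G FRET fluorescence after 2 h at room temperature.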
# [19] = target: Peroxisome proliferator-activated receptor gamma (Homo sapiens) (UniProt P37231); test: qHTS assay to identify small molecule agonists of the peroxisome proliferator-activated receptor gamma (PPARg) signaling pathway (AID 743094; active = well fitted activation curve with a large enough effect in the signal ratio in the repeat runs, not every such curve was filed as active; the % refers to the signal ratio)
# Procedure, shortened: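 Quantitative HTS agonist mode: stable HEK293H line with UAS-beta-lactamase reporter under PPARg control, 17 h compound exposure at 37C, fluorescence after 1 h FRET substrate loading at room temperature.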
# [20] = target: Bile acid receptor (Homo sapiens) (UniProt Q96RI1); test: qHTS assay to identify small molecule agonists of the farnesoid-X-receptor (FXR) signaling pathway (AID 743220; active = well fitted activation curve with a large enough effect in the signal ratio in the repeat runs, not every such curve was filed as active; the % refers to the signal ratio)
# Procedure, shortened: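 Beta-lactamase reporter under UAS control in GeneBLAzer FXR HEK 293T cells (5000/well) measured with LiveBLAzer FRET substrate after 2 h at room temperature. Compound exposure lasted 16 h at 37C.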
Structure (SMILES),Potency [1],Potency [2],Potency [3],outcome [4],Potency [5],outcome [6],Potency [7],outcome [8],Potency [9],outcome [10],outcome [11],outcome [12],Potency [13],Potency [14],Potency [15],Potency [16],outcome [17],outcome [18],Potency [19],outcome [20]
CC(Oc1c(Cl)cccc1Cl)C1=NCCN1 (stereo not drawn),inactive,inactive,inactive,inactive,inactive,inactive,inactive,inactive,inactive,inactive,inactive,inactive,,,,,,,,
COC(=O)N[C@H](C(=O)N[C@@H](Cc1ccccc1)[C@@H](O)CN(Cc1ccc(-c2ccccn2)cc1)NC(=O)[C@@H](NC(=O)OC)C(C)(C)C)C(C)(C)C,inactive,inactive,inactive,inactive,inactive,inactive,inactive,inactive,inactive,inactive,inactive,inactive,inactive,inactive,,,,,,
Cc1cn([C@@H]2O[C@H](CO)[C@@H](O)[C@@H]2F)c(=O)[nH]c1=O,,inactive,inactive,inactive,inactive,,inactive,inactive,,inactive,inactive,inactive,,inactive,inactive,,,,,
Cc1nc(-c2ccccn2)ncc1C(=O)Nn1cc(C)c2cc(F)ccc21,,inactive,inactive,inactive,,inactive,inactive,,inactive,inactive,inactive,inactive,,inactive,,inactive,inactive,inactive,,
Cc1cc(NS(=O)(=O)c2ccc(N)cc2)nc(C)n1,inactive,inactive,inactive,inactive,inactive,inactive,inactive,inactive,inactive,inactive,,,inactive,inactive,inactive,,inactive,,inactive,
CCC/C=C/CO,,inactive,inactive,inactive,inactive,inactive,inactive,,inactive,inactive,inactive,inactive,inactive,inactive,inactive,,inactive,,inactive,inactive
CCC(=O)c1ccc2c(c1)N(CCCN(C)C)c1ccccc1S2,,inactive,,,29.8 µM (active),,,,,,,,inactive,inactive,,,,inactive,,inactive
O=C(CCCl)NCc1ccccc1,inactive,inactive,inactive,inactive,inactive,inactive,inactive,inactive,,inactive,inactive,inactive,,inactive,inactive,,,,,
CC(C)C(=O)OCC(C)(C)C(O)C(C)C (stereo not drawn),inactive,inactive,inactive,inactive,inactive,inactive,inactive,,inactive,inactive,inactive,inactive,inactive,inactive,inactive,,inactive,inactive,inactive,inactive
CN(C)CC[C@@H](c1ccc(Cl)cc1)c1ccccn1,,inactive,inactive,inactive,,,inactive,,inactive,inactive,,,inactive,inactive,inactive,,inactive,,,
CCCCCCOc1ccc(N)cc1,inactive,inactive,,,inactive,,inactive,,,inactive,inactive,inactive,,inactive,inactive,,inactive,,inactive,inactive
C/C(=N\O)[C@@H](C)NCC(C)(C)CN[C@H](C)/C(C)=N/O,inactive,inactive,inactive,inactive,inactive,,inactive,,inactive,inactive,inactive,inactive,,inactive,inactive,,,,,
CCN(CC)CCOc1ccc(Cc2ccccc2)cc1,inactive,inactive,inactive,inactive,,,,inactive,,,,,,inactive,,inactive,,,inactive,
CC[C@H]1CC[C@H](NCc2cc3c(cc2OC)[C@H]2C[C@H]2C(=O)N3C)[C@H](c2ccccc2)N1,inactive,inactive,inactive,inactive,,inactive,,,inactive,inactive,,,inactive,inactive,,,,,,
Cc1c[nH]c(=S)[nH]c1=O,inactive,inactive,inactive,inactive,,inactive,55.1 µM (active),,inactive,inactive,,inactive,inactive,,inactive,,inactive,,inactive,
CCCS(=O)c1ccc2nc(NC(=O)OC)[nH]c2c1 (stereo not drawn),,inactive,inactive,inactive,inactive,,inactive,,inactive,inactive,inactive,,,inactive,,,,,,inactive
CCCCCCn1c(=O)c2c(ncn2C)n(C)c1=O,,inactive,inactive,inactive,inactive,,inactive,,inactive,inactive,,,,inactive,inactive,,,,,
NC(=O)NS(=O)(=O)c1ccc(Cl)cc1,inactive,inactive,inactive,inactive,,,,inactive,inactive,inactive,inactive,inactive,,,inactive,,,inactive,,inactive
